The values below come from the supplement of paper PMC6411743.

± gives the standard deviation of the averaged measurements. Targets with the largest changes are over-represented here; the source holds about 5,400 in all.

Compound in this assay: Nc1nc2c(ncn2[C@@H]2O[C@H](COP(=O)(O)OP(=O)(O)OP(=O)(O)O)[C@@H](O)[C@H]2O)c(=O)[nH]1 [guanosine triphosphate]
The assay is described as follows: NP40-soluble protein abundance relative to vehicle (solubility fold change) (ratio); higher = more soluble protein in presence of GTP. The essentials: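 Crude Jurkat lysate, prepared by Dounce homogenisation, was exposed to eight concentrations from 0.1 to 10 mM for 10 min at room temperature and then 3 min at 37 °C. Solubilisation used 0.8% NP40 with benzonase for 60 min at 4 °C, followed by ultracentrifugation and TMT labelling of the supernatant for LC-MS/MS. After vsn normalisation of intensities, each value is the fold change against the detergent-processed vehicle within each replicate, across three independent experiments.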

UniProt Q9NVK5, sequence (Q9NVK5 whole entry): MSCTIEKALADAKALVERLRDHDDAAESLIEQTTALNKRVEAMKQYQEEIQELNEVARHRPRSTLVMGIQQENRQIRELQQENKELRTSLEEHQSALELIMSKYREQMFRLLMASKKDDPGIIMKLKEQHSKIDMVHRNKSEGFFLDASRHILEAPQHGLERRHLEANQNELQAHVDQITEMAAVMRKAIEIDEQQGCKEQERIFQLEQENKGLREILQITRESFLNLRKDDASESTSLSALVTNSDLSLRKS
UniProt Q9NX05, sequence (Q9NX05 whole entry): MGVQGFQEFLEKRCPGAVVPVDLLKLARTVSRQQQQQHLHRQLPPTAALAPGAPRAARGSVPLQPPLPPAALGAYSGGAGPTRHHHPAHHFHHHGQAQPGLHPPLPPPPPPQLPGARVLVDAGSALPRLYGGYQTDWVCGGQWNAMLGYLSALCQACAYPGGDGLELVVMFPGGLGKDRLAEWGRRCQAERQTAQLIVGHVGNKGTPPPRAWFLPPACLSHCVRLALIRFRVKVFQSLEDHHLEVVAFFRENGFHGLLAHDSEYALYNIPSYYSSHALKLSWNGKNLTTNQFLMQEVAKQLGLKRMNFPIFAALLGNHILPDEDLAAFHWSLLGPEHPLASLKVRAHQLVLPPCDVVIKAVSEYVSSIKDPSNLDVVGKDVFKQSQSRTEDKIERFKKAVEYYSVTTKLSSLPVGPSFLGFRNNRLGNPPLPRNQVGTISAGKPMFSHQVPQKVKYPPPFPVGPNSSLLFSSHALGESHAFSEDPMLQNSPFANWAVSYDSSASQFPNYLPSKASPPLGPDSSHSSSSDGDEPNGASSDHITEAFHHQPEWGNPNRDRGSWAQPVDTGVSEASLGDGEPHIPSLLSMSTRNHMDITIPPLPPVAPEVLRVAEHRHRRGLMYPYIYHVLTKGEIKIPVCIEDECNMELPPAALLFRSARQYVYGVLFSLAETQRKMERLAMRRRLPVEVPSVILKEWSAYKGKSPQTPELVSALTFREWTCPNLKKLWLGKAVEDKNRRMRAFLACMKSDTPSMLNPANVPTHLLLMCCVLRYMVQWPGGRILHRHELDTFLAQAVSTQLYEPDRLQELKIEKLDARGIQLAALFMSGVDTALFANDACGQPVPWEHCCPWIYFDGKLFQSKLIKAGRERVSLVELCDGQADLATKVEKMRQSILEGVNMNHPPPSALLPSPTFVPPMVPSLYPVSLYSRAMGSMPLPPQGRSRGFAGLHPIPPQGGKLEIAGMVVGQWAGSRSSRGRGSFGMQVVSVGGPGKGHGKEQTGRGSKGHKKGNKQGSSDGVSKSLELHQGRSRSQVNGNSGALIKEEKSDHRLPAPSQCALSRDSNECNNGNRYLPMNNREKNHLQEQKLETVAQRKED
UniProt Q92900, sequence (Q92900 whole entry): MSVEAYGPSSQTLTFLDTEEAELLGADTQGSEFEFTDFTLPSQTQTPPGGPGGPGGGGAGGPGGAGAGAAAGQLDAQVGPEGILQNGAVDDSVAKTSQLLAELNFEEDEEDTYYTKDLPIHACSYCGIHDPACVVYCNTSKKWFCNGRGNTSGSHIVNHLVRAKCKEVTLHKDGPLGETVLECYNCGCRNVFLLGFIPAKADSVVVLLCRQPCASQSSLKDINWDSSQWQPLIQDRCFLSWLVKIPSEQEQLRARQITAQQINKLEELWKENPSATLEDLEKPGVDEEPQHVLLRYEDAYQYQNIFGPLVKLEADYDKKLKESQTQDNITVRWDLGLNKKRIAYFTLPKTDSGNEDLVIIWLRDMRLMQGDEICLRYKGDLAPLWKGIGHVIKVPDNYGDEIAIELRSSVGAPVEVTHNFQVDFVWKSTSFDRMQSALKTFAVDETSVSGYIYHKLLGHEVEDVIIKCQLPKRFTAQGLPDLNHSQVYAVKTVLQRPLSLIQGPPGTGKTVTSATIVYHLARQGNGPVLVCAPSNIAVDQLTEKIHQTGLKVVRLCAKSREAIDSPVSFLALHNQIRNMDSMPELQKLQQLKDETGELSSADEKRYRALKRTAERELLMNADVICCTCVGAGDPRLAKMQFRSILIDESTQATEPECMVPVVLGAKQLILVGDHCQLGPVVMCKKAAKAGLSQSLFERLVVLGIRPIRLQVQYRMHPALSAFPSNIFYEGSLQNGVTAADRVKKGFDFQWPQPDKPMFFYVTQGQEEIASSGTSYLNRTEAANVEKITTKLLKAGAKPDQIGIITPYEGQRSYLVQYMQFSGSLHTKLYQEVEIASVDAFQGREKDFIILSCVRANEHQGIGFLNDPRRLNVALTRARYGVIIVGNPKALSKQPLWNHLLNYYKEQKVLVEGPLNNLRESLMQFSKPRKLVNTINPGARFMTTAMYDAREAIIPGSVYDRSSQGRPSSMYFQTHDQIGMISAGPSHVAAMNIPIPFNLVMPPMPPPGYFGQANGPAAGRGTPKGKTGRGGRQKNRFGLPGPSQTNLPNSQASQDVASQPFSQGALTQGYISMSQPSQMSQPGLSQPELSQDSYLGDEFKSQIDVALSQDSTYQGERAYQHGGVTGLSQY
UniProt Q9HC52, sequence (Q9HC52 whole entry): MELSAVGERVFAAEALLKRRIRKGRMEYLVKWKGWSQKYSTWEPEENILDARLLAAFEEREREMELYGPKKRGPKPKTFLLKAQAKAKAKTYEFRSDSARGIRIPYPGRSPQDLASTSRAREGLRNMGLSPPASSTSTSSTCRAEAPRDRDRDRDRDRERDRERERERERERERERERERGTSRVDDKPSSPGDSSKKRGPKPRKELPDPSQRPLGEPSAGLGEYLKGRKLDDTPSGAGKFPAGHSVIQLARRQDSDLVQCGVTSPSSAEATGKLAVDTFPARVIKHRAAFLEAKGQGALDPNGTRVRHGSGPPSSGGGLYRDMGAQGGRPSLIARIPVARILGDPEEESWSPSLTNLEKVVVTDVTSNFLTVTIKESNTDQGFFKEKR
UniProt Q9Y508, sequence (Q9Y508 whole entry): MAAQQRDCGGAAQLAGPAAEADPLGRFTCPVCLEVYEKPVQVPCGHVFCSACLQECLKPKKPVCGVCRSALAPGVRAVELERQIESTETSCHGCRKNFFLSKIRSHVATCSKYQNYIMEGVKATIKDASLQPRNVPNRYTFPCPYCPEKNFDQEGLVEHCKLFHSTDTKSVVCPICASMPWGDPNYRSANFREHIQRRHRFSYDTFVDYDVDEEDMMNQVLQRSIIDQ
UniProt Q9Y383, sequence (Q9Y383 whole entry): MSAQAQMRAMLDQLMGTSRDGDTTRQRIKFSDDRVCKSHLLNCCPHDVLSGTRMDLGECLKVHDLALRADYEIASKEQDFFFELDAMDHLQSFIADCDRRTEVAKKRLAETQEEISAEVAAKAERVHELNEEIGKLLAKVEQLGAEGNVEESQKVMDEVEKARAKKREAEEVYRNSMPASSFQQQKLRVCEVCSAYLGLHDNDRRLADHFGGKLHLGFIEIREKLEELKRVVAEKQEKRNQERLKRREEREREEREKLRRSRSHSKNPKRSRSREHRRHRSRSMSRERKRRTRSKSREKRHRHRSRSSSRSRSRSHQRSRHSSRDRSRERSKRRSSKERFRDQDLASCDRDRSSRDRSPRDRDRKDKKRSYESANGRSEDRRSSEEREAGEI
UniProt Q9UNX4, sequence (Q9UNX4 whole entry): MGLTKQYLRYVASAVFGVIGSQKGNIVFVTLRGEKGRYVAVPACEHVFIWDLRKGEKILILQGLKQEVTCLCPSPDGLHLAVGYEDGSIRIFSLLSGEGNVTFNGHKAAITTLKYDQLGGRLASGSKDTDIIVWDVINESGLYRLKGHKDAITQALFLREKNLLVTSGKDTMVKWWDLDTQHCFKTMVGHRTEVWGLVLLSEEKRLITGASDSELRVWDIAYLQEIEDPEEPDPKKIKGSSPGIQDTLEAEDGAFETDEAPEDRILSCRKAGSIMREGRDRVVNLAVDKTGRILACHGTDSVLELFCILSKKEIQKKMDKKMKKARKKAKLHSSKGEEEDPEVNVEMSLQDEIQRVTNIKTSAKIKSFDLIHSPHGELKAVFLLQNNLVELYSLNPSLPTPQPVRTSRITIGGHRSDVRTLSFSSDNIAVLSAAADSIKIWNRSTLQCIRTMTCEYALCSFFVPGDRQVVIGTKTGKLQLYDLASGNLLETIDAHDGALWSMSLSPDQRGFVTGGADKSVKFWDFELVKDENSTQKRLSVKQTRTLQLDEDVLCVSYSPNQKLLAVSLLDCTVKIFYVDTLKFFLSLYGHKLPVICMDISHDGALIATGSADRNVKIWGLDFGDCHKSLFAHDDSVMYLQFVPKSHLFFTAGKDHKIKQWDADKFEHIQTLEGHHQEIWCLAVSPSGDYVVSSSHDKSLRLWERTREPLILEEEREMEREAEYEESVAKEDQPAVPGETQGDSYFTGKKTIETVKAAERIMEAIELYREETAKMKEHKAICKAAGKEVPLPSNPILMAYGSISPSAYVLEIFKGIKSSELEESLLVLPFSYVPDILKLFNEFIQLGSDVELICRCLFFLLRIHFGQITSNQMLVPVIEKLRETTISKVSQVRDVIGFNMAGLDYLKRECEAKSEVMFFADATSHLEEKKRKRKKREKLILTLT
UniProt Q9BW83, sequence (Q9BW83 whole entry): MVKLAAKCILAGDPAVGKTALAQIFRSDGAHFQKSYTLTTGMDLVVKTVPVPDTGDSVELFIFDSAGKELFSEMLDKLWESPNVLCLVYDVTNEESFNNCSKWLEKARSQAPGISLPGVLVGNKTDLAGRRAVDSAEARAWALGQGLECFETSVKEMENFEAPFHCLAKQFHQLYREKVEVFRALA
UniProt Q9H0C8, sequence (Q9H0C8 whole entry): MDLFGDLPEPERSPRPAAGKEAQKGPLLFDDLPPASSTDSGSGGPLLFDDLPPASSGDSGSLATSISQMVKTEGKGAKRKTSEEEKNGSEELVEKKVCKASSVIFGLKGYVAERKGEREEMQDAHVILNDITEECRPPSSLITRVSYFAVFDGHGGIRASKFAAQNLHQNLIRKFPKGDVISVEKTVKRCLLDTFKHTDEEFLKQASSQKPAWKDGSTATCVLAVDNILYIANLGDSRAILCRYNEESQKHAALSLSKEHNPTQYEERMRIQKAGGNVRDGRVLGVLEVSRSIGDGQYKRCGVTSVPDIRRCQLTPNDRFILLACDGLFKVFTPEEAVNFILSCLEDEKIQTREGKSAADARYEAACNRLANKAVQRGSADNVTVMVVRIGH

As to ILKAP (UniProt Q9H0C8), the NP40-soluble protein abundance reads like this: (concentration: 0.1mM) 0.959 ± 0.034; (concentration: 0.5mM) 0.95 ± 0.023; (concentration: 1mM) 0.905 ± 0.049; (concentration: 2mM) 0.904 ± 0.058; (concentration: 4mM) 0.88 ± 0.058; (concentration: 6mM) 0.897 ± 0.048. The NP40-soluble protein abundance turned out to be 0.87 ± 0.049 (concentration: 8mM) and 0.869 ± 0.065 (concentration: 10mM).

Turning to UniProt Q9BW83|Q9BW83-2, the NP40-soluble protein abundance is 0.972 ± 0.019 (concentration: 0.1mM); 1.05 ± 0.059 (concentration: 0.5mM); 0.971 ± 0.02 (concentration: 1mM); 0.958 ± 0.013 (concentration: 2mM); 0.911 ± 0.036 (concentration: 4mM); 0.95 ± 0.018 (concentration: 6mM). The NP40-soluble protein abundance runs as follows: (concentration: 8mM) 0.916 ± 0.016; (concentration: 10mM) 0.944 ± 0.0068.

Take FAM120C (UniProt Q9NX05): the NP40-soluble protein abundance amounted to 1 ± 0.021 (concentration: 0.1mM); 1.04 ± 0.017 (concentration: 0.5mM); 1.04 ± 0.036 (concentration: 1mM); 1.09 ± 0.065 (concentration: 2mM); 1.12 ± 0.068 (concentration: 4mM); 1.18 ± 0.077 (concentration: 6mM). The NP40-soluble protein abundance reads like this: (concentration: 8mM) 1.25 ± 0.08; (concentration: 10mM) 1.25 ± 0.061.

In the case of RNF114 (UniProt Q9Y508), the NP40-soluble protein abundance runs as follows: (concentration: 0.1mM) 0.95 ± 0.011; (concentration: 0.5mM) 0.967 ± 0.032; (concentration: 1mM) 0.924 ± 0.041; (concentration: 2mM) 0.91 ± 0.068; (concentration: 4mM) 0.895 ± 0.057; (concentration: 6mM) 0.897 ± 0.056. The NP40-soluble protein abundance is 0.876 ± 0.072 (concentration: 8mM) and 0.888 ± 0.084 (concentration: 10mM).

Turning to UniProt Q99707|Q99707-2, the NP40-soluble protein abundance is 0.997 ± 0.019 (concentration: 0.1mM); 1.01 ± 0.062 (concentration: 0.5mM); 0.987 ± 0.015 (concentration: 1mM); 1.01 ± 0.033 (concentration: 2mM); 0.973 ± 0.022 (concentration: 4mM); 0.965 ± 0.0072 (concentration: 6mM). Further, the NP40-soluble protein abundance came out at 0.928 ± 0.023 (concentration: 8mM) and 0.927 ± 0.029 (concentration: 10mM).

As to UniProt Q92900|Q92900-2, the NP40-soluble protein abundance is, setting by setting: (concentration: 0.1mM) 1.01 ± 0.025; (concentration: 0.5mM) 1.01 ± 0.04; (concentration: 1mM) 0.936 ± 0.034; (concentration: 2mM) 0.971 ± 0.065; (concentration: 4mM) 0.957 ± 0.049; (concentration: 6mM) 0.937 ± 0.057. The NP40-soluble protein abundance (concentration: 8mM) was 0.898 ± 0.035 and the NP40-soluble protein abundance (concentration: 10mM) amounted to 0.884 ± 0.011.

Consider UniProt Q9UKZ1, for which the NP40-soluble protein abundance (concentration: 0.1mM) is 1.52 ± 0.81; the NP40-soluble protein abundance (concentration: 0.5mM) was determined as 1.19 ± 0.11; the NP40-soluble protein abundance (concentration: 1mM) stood at 1.4 ± 0.41; the NP40-soluble protein abundance (concentration: 2mM) is 2.81 ± 2.7; the NP40-soluble protein abundance (concentration: 4mM) is 1.26 ± 0.14; the NP40-soluble protein abundance (concentration: 6mM) was 1.24 ± 0.11. The NP40-soluble protein abundance by setting is: (concentration: 8mM) 1.29 ± 0.15; (concentration: 10mM) 1.36 ± 0.051.

On to UniProt Q9Y3U8|J3QSB5, for which the NP40-soluble protein abundance (concentration: 0.1mM) is 0.976 ± 0.084; the NP40-soluble protein abundance (concentration: 0.5mM) is 0.987 ± 0.01; the NP40-soluble protein abundance (concentration: 1mM) is 1.04 ± 0.075; the NP40-soluble protein abundance (concentration: 2mM) is 0.994 ± 0.14; the NP40-soluble protein abundance (concentration: 4mM) worked out at 0.921 ± 0.12; the NP40-soluble protein abundance (concentration: 6mM) was 0.855 ± 0.09. Also, the NP40-soluble protein abundance (concentration: 8mM) is 0.514 ± 0.13 and the NP40-soluble protein abundance (concentration: 10mM) was determined as 0.919 ± 0.16.

On to CBX8 (UniProt Q9HC52), for which the NP40-soluble protein abundance is, setting by setting: (concentration: 0.1mM) 1.01 ± 0.04; (concentration: 0.5mM) 1.04 ± 0.048; (concentration: 1mM) 1.13 ± 0.013; (concentration: 2mM) 1.24 ± 0.14; (concentration: 4mM) 1.42 ± 0.15; (concentration: 6mM) 1.61 ± 0.15. Also, the NP40-soluble protein abundance (concentration: 8mM) was 1.74 ± 0.17 and the NP40-soluble protein abundance (concentration: 10mM) stood at 1.86 ± 0.23.

Turning to UniProt Q9NVK5|Q9NVK5-2, the NP40-soluble protein abundance runs as follows: (concentration: 0.1mM) 0.987 ± 0.072; (concentration: 0.5mM) 0.945 ± 0.1; (concentration: 1mM) 1.16 ± 0.17; (concentration: 2mM) 1.11 ± 0.086; (concentration: 4mM) 1.13 ± 0.1; (concentration: 6mM) 1.19 ± 0.092. The NP40-soluble protein abundance stood at 1.28 ± 0.17 (concentration: 8mM) and 1.27 ± 0.2 (concentration: 10mM).

Regarding UniProt Q9UKA9|Q9UKA9-4, the NP40-soluble protein abundance (concentration: 0.1mM) was found to be 1.04 ± 0.021; the NP40-soluble protein abundance (concentration: 0.5mM) worked out at 0.985 ± 0.025; the NP40-soluble protein abundance (concentration: 1mM) worked out at 1.01 ± 0.014; the NP40-soluble protein abundance (concentration: 2mM) was 0.989 ± 0.045; the NP40-soluble protein abundance (concentration: 4mM) amounted to 0.947 ± 0.051; the NP40-soluble protein abundance (concentration: 6mM) worked out at 0.955 ± 0.036. The NP40-soluble protein abundance by setting is: (concentration: 8mM) 0.963 ± 0.029; (concentration: 10mM) 0.906 ± 0.027.

Take WDR3 (UniProt Q9UNX4): the NP40-soluble protein abundance by setting is: (concentration: 0.1mM) 1.12 ± 0.08; (concentration: 0.5mM) 1.15 ± 0.098; (concentration: 1mM) 1.13 ± 0.061; (concentration: 2mM) 1.42 ± 0.13; (concentration: 4mM) 1.81 ± 0.16; (concentration: 6mM) 1.98 ± 0.2. For the same target, the NP40-soluble protein abundance reads like this: (concentration: 8mM) 2.04 ± 0.12; (concentration: 10mM) 1.974 ± 0.012.

Take UniProt Q9UBD5|Q9UBD5-2: the NP40-soluble protein abundance (concentration: 0.1mM) was determined as 0.981 ± 0.061; the NP40-soluble protein abundance (concentration: 0.5mM) turned out to be 1.06 ± 0.076; the NP40-soluble protein abundance (concentration: 1mM) came to 0.957 ± 0.092; the NP40-soluble protein abundance (concentration: 2mM) is 1.04 ± 0.049; the NP40-soluble protein abundance (concentration: 4mM) was 0.998 ± 0.069; the NP40-soluble protein abundance (concentration: 6mM) worked out at 1.04 ± 0.04. The NP40-soluble protein abundance is 1.02 ± 0.1 (concentration: 8mM) and 1.07 ± 0.018 (concentration: 10mM).

Turning to LUC7L2 (UniProt Q9Y383), the NP40-soluble protein abundance is, setting by setting: (concentration: 0.1mM) 1.09 ± 0.11; (concentration: 0.5mM) 1.4 ± 0.08; (concentration: 1mM) 1.58 ± 0.098; (concentration: 2mM) 1.54 ± 0.18; (concentration: 4mM) 1.56 ± 0.12; (concentration: 6mM) 1.66 ± 0.12. For the same target, the NP40-soluble protein abundance reads like this: (concentration: 8mM) 1.74 ± 0.15; (concentration: 10mM) 1.7 ± 0.16.
